HepG2 viability – kills HepG2 cells in TGF-b inhibitor counter-screen. 410,000 tested, 0.76% active. Potency, µM (top dose mostly 46.1 µM), for inactives: top-dose activity change, negative = cytotoxicity, usual class: cytotoxic. HepG2 CAGA-GFP viability, ATP luminescence, 18 h
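HepG2 CAGA-GFP cells (1000/well, DMEM with 1% FBS) received compound, then TGF-beta at 500 pg/mL final, and were incubated 18 hours at 37 degrees C. Viability was read by CellTiter-Glo luminescence. Media-only wells were set as complete cell-killing and DMSO as no toxicity.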
ATXN viability – cell viability loss in ATXN counter-screen | Potency, µM (titrated, usually from 56.7 µM), most hits filed as cytotoxic | S2 cells (HEK-293 line with an ATXN2-luciferase reporter) viability, CellTiter-Fluor protease fluorescence, 24 h | 400,000 tested, 0.49% active; note: nearly all actives have a fitted effect of over 40% in size
ATXN2 expr inh – ATXN2 expression inhibition; HEK-293 ATXN2-luciferase reporter, luminescence, 24 h; Potency, µM (titrated, usually from 57 µM), for inactives: top-dose activity change, negative = inhibition, actives largely listed as inhibitors; 360,000 tested, 0.72% active; AID 1745845; note: % is set by controls: 0 for no effect and ±100 for the full control effect; nearly all actives have a fitted effect of over 55% in size
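ATXN2-luciferase reporter cells (luciferase flanked by upstream and downstream ATXN2 gene portions) were treated 24 h at 37 °C with compounds at up to 57 uM. SteadyGlo luminescence gave expression; GF-AFC fluorescence gave viability.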
HT1080-NT tox – kills 2HG-producing HT-1080-NT fibrosarcoma cells. AID 686970. HT-1080-NT fibrosarcoma viability, CellTiter-Glo ATP luminescence, 48 h. 360,000 tested, 1.6% active. Potency, µM (titrated, usually from 46.1 µM), without a hit: at the top dose activity, negative = less viability, hits mostly cytotoxic;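 note: NT is the 2HG producing partner of a matched IDH1 knockdown line; 0% = DMSO-treated cells and -100% = media-only wells without cells; nearly all actives have a fitted effect of over 55% in size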
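HT-1080-NT; 750 cells/well; 5% FBS RPMI; 48 h compound, 37 degrees C; CellTiter-Glo luminescence; curve fitting and curve-class assignment.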
HT1080 IDH1KD tx – HT-1080 IDH1 knockdown cell toxicity (counter line) | HT-1080 IDH1 knockdown viability, ATP luminescence, 48 h | Potency, µM (doses to about 46.1 µM), for the others: at the top dose activity, negative = toxicity, most hits filed as cytotoxic | 360,000 tested, 2% active;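 note: 0% = DMSO wells and -100% = cell-free medium wells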
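Luminescent ATP read-out (CellTiter-Glo, 10 min at room temperature) after 48 h compound exposure at 37 °C gave viability of IDH1-knockdown HT-1080 cells. Activity was normalised to DMSO and cell-free wells, then fitted as concentration-response curves.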
TGFb SMAD3 inh – TGF-b pathway inhibition | Potency, µM (titrated, usually from 46.1 µM), for the others: top-dose activity, negative = inhibition, actives largely listed as inhibitors | HepG2 CAGA-GFP TGF-b/SMAD3 reporter, GFP fluorescence, 18 h; TGF-beta stimulated, 500 pg/mL final | 410,000 tested, 1.2% active; note: % is set by controls: 0 for no effect and ±100 for the full control effect; nearly all actives have a fitted effect of over 65% in size
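Cell-based qHTS in HEPG2 carrying a CAGA-GFP Smad reporter; compounds added before 500 pg/mL final TGF-beta, 18 h incubation at 37 degrees C, GFP fluorescence quantified per cell by imaging cytometry.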
Numbers without * were called inactive; i = inactive; u = inconclusive; x = not tested or not shown; [ ] = dose if it differs, or a comment. Shown are actives, neighbours in structure and some others; about 3.9% of the full set was active somewhere. Calls come from the whole dose curve; as a rule, active = well fitted curve in the direction sought with a large enough effect; inconclusive = small, poorly fitted or top-dose-only effect, or another doubt; inactive = no such curve, though single readings can be large; an effect the other way counts as inactive or inconclusive. Potency is the fitted concentration of half-maximal effect.

SMILES	HepG2 viability	ATXN viability	ATXN2 expr inh	HT1080-NT tox	HT1080 IDH1KD tx	TGFb SMAD3 inh
CN(C)S(=O)(=O)c1ccc(C(=O)NCCS(=O)(=O)N2CCN(c3ccccc3)CC2)cc1	-20%	x	x	x	x	0%
Oc1ccc(NC(=S)N=Nc2c(O)[nH]c3ccccc23)cc1	-15%	u	-16%[11.3 µM]	-7%	-18%	u
CN(C)CCN(Cc1ccco1)C(=O)c1cc2c(Cl)nc3ccccc3c2s1	-40%	u	-31%	u	u	-19%
COc1ccc(N2CCN(CCCNC(=O)c3nnc(Cc4ccc(F)cc4)o3)CC2)cc1	-22%	i	-17%	x	x	7%
COc1ccccc1NC(=O)CN(C)S(=O)(=O)c1cccc2cccnc12	2%	i	x	3%	0%	7%
O=C(O)CCC(=O)Nc1sc2c(c1C(=O)Nc1ccccc1)CCCCC2	-43%	i	26%	21µM*	u	u
COc1ccccc1CNC(=O)CCn1c(=O)c2ccccc2n(CC(=O)Nc2ccc(C)cc2)c1=O	-24%	i	-1%	x	x	4%
O=c1[nH]c(=O)n(Cc2ccco2)c2c1C(C(F)(F)F)(C(F)(F)F)N=C(CCc1ccccc1)N2	-25%	u	0%	u	10µM*	-26%
COCCNC(=O)CCCn1c(SCC(=O)c2ccc(Br)cc2)nc2c(sc3ccccc32)c1=O	0%	x	x	x	x	-1%
CNC(=O)c1c(-c2ccc(F)cc2)oc2cc(N(CCO)S(C)(=O)=O)c(C3CC3)cc12	x	x	-19%	x	x	x
CC(CNCCCn1ccc(NC(=O)OCc2ccccc2)nc1=O)c1ccccc1 (configuration not stated)	-6%	i	-25%	-7%	-18%	-6%
COc1ccc(OCc2n(CC(=O)OC3CC(C)CCC3C(C)C)c3ccccc3[n+]2C)cc1 (configuration not stated)	14µM*	u	u	5.8µM*	5.8µM*	u
COCc1ccc(C(=O)N2CCOc3ccc(CN4CCN(c5ccc(F)cc5)CC4)cc3C2)o1	x	i	x	x	x	x
Cc1cc(C)c(C)c(S(=O)(=O)N2CCN(c3ncnc4ccccc34)CC2)c1C	-37%	i	x	u	23µM*	u
O=C(O)c1ccccc1NS(=O)(=O)c1ccc(NN=Cc2ccccc2F)c([N+](=O)[O-])c1	-8%	i	-5%	-3%	0%	-7%
COc1ccc2c(CNCCc3ccc(SC)cc3)c(C(=O)O)n(Cc3ccc(F)cc3)c2c1	-107%	u	u	x	x	u
O=C1/C(=C/c2ccc([N+](=O)[O-])cc2)C=C(c2ccccc2)N1c1ccc(O)cc1	-9%	u	20µM*	-15%	u	9%
CSc1cccc(NC(=O)CC(c2ccc(F)cc2)N2Cc3ccccc3C2=O)c1 (configuration not stated)	-18%	x	x	x	x	u
CCOc1ccccc1N1C(=O)c2ccccc2N/C1=C\N1CCN(C(=O)c2ccco2)CC1	x	x	x	u	-8%	x
CCOC(=O)C1CCN(C(=O)Cn2ncc3c4ccccc4n(Cc4ccc(F)cc4)c3c2=O)CC1	-21%	u	u	x	x	u
CN(C)c1ccc(/C=C/c2ncnc3ccccc23)cc1	-27%	x	x	x	x	249%
CCN(C(=O)CSc1nc(-c2ccccc2)no1)c1cccc(C)c1	-90%	u	u	x	x	u
O=Nc1ccc(NO)c2ccccc12	-155%	i	x	u	16µM*	13µM*
CCc1ccc(CNC(=O)c2cc(-c3ccc(Br)s3)nc3ccccc23)cc1	10%	i	6%	x	x	-1%
COc1cccc(C2=NOC(C(=O)NCc3cccs3)C2)c1 (configuration not stated)	-16%	i	12%	u	21µM*	-18%
SMILES	HepG2 viability	ATXN viability	ATXN2 expr inh	HT1080-NT tox	HT1080 IDH1KD tx	TGFb SMAD3 inh
COc1ccc(CN(C(C)=O)c2cccc(C)c2C)cc1	-6%	u	-23%	16µM*	u	-26%
Cc1cccc(Nc2nc(-c3sc(C)nc3C)cs2)c1	-16%	i	-5%	26µM*	u	u
CCN1/C(=C/c2ccc3ccccc3[n+]2CCCS(=O)(=O)[O-])C=Cc2cc(C)ccc21	-15%	18µM*	-16%	-14%	-17%	-21%
CN(C)CCCNC(=O)c1ccc(-c2nc(-c3ccc(Cl)cc3)cs2)cc1	16µM*	20µM*	u	-26%	u	u
O=C(/C=C/c1ccc([N+](=O)[O-])cc1)Nc1ncc([N+](=O)[O-])s1	-27%	u	x	u	u	13µM*
O=C(c1ccccc1)N1N=C(c2ccccc2)CC1c1ccccc1O (configuration not stated)	-186%	i	-15%	23µM*	26µM*	u
O=C(Cn1cc(C(=O)C(F)(F)F)c2ccccc21)Nc1ccccc1F	11µM*	u	-45%	1%	-2%	9%
Nc1nc(Cl)nc2c1ncn2[C@@H]1O[C@H](CO)[C@@H](O)[C@H]1F	x	x	0.0097µM*	x	x	x
N#C/C(=C/c1ccc(N2CCCCCC2)o1)c1cccc(F)c1	-16%	i	58%	11µM*	6.3µM*	64%
CCOc1ccc2nc(N(CCCN(C)C)C(=O)c3ccc4c(c3)CCCC4)sc2c1	18µM*	i	u	18µM*	u	u
Cc1cc(CC(C)CC(C)(C)C)n(O)c(=O)c1 (configuration not stated)	-12%	x	x	x	x	5.6µM*
Cc1noc2nc(C(=O)O)nc(N3CCCCC3)c12	-2%	i	-2%	x	x	6%
CCOC(=O)/C=c1\s/c(=C\c2c(OC)ccc3ccccc23)c(=O)n1CC(=O)NCC1CCCO1 (configuration not stated)	-5%	i	-7%	10µM*	7.9µM*	75%
CO/N=C\CC(=O)Nc1ccc(Cl)c(Cl)c1	-2%	i	-11%	8.2µM*	6.5µM*	-6%
CCOc1cc(-c2cc(-c3ccc(C)cc3)nc(N)c2C#N)ccc1O	-90%	u	u	8.9µM*	13µM*	u
CCCCN(CC)CCNC(=O)C1CCN(c2nnc(C)c3c(C)n(-c4ccc(C)cc4)nc23)CC1	-5%	x	x	x	x	0%
CCCN(C(=O)COc1cc(=O)n(CC)c2ccccc12)c1ccc(C(C)C)cc1	-73%	u	u	x	x	u
COc1cc(C2C(C(=O)Nc3ccccc3C)=C(C)Nc3nc(SCc4cc(C)ccc4C)nn32)ccc1O (configuration not stated)	7.1µM*	x	x	x	x	10µM*

Screening data (PubChem BioAssay)
